Pf growth 96h: inhibits malaria parasite growth, 96 h; 320,000 tested, 6.9% active; Potency, µM (top dose mostly 28.7 µM), for the others: top-dose activity change, negative = inhibition, actives largely listed as inhibitors; P. falciparum luciferase reporter growth, 96 h
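Parasite growth measured via integrated firefly luciferase reporter in P. falciparum. Infected erythrocytes at 2% hematocrit, 0.05% parasitemia final were treated 96 hours at 37 C under 5% CO2, and luminescence was read.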
AMA1-RON2 inh: disrupts binding of P. falciparum AMA1 to RON2. AlphaScreen AMA1-biotinylated RON2 peptide binding. Potency, µM (titrated, usually from 58.2 µM), for the others: at the top dose activity change, negative = inhibition, usual class: inhibitors. 360,000 tested, 0.2% active;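 further: 0% = vehicle wells and -100% = peptide control; nearly all actives have a fitted effect of over 45% in size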
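AMA1 (3D7) with his tag at 25 nM final met compounds first, then biotinylated RON2 peptide at 25 nM; detection used donor plus acceptor beads, 10 µg/mL apiece, read by AlphaScreen after 30 min at room temperature.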
Pf growth 48h: inhibits P. falciparum growth in the first generation, 48 h; P. falciparum luciferase growth in erythrocytes, 48 h; Potency, µM (highest dose often 28.7 µM), inactives show at the highest dose activity change, negative = inhibition, hits mostly inhibitors; 310,000 tested, 5.9% active; AID 504832
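Parasite viability was followed by luminescence of a genomically integrated firefly luciferase. Cultures held 0.1% parasitemia at 2% hematocrit (final), incubated under 5% CO2 at 37 C.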
HCV inhibitor: inhibitors of hepatitis C virus infection | Huh7.5.1 HCVcc-Cre infection, luciferase reporter, 44 h | Potency, µM (series often up to 41.8 µM), for inactives: at the highest dose activity change, negative = inhibition, most hits filed as inhibitors | 340,000 tested, 3.4% active | AID 651820
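Reporter virus HCVcc-Cre (~0.5 moi) infects cells exposed to compound; seeding density 1,000 cells/well with 4 h settling beforehand. Luminescence, 15 sec read, taken 44 h post-infection following a 15 min RT substrate incubation.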
* hit, by the source's call; ? = inconclusive; . = no result shown; ! = not confirmed by another sample; [ ] = remark or other dose. A selection: hits, their analogues and other compounds. The true share with any hit is near 11%. The call rests on the fitted dose curve; in most records, active means well fitted curve in the direction sought with a large enough effect; inconclusive means small, poorly fitted or top-dose-only effect, or another doubt; inactive means no such curve, though single readings can be large; an effect the other way counts as inactive or inconclusive. Unless noted, on the % scale 0 is the no-effect control and ±100 the full control effect; potency means the concentration at half of the fitted maximal effect.

SMILES	Pf growth 96h	AMA1-RON2 inh	Pf growth 48h	HCV inhibitor
O=C(C1=C[C@@H](c2ccc3c(c2)OCO3)C[C@@H](OCCCCO)O1)N1CCN(Cc2ccc3c(c2)OCO3)CC1	10µM*	1%	?	0.56µM*
CC(C)(C)Nc1nc(NCc2cccnc2)nc(N2CCOCC2)n1	?	35%	5.2µM*	-17%
COc1ccc(N2CCN(C(=O)c3cccc(N4C(=O)C5CC=CC(C)C5C4=O)c3)CC2)cc1 (centres undefined)	43%	-2%	21%	.
O=C1c2ccccc2C(=O)c2c1cccc2-n1nnc2ccccc21	-26%	12%	?	-14%
O=C1NC(c2ccccc2)C(C(=O)c2cccs2)=C1O (centres undefined)	12µM*	-24%	13%	13%
COC(=O)[C@@]1(Sc2ccc(C)cc2)CC(=O)N[C@@H]1c1ccc(Br)cc1	.	4%	.	.
C=CCN=C1N[C@@H](c2cccc(C(F)(F)F)c2)C(C(=O)OC)=C(C)N1CC	3.3µM*	6%	10µM*!	-28%
CCCc1ccc(C(=O)NNc2ccccc2F)cc1	47%	-9%	66%	4%
CCOC(=O)c1sc(NC(=O)CN2C(=O)NC3(CC(C)CC(C)(C)C3)C2=O)cc1C (centres undefined)	3.7µM*	-1%	2.6µM*	11µM*
CN(C)CCCOC(=O)C1c2ccccc2Oc2ccccc21	1%	25%	-7%	-19%
COc1ccccc1C(=O)NC(=O)COC(=O)CNC(=O)c1ccccc1F	.	-6%	.	8%
CCCCN(C(=O)c1cccc(S(=O)(=O)N(C)c2ccc(C)cc2)c1)c1c(N)n(CCCC)c(=O)[nH]c1=O	?	-18%	0.37µM*	?
CC1CCN(C(=O)C2CCN(S(=O)(=O)c3ccc4c(c3)CC(C)N4C(=O)C3CC3)CC2)CC1 (centres undefined)	0%	-3%	9.3µM*	?
CSc1nc2ccccc2n1CC(=O)Nc1c(C)n(C)n(-c2ccccc2)c1=O	10µM*	-4%	13%	13%
CCn1c(SCC(=O)N2CCc3ccccc32)nnc1-c1ccncc1	58%	5%	4%	1%
OCC[C@@H]1C[C@H](O)[C@@H](O)[C@]2(OCCc3cc(C(F)(F)F)ccc32)O1	.	8%	.	.
CCOc1ccc(S(=O)(=O)N2CCOCC2)cc1NC(=O)CN1C(=O)NC(CC)(c2ccccc2)C1=O (centres undefined)	?	7%	12µM*	-29%
Cc1ccc(S(=O)(=O)Cc2ccc(C(=O)NC3CCCC3)o2)cc1	0%	0%	1%	5%
COc1ccc(C2NCCc3c2[nH]c2ccccc32)cc1COc1ccc(F)cc1 (centres undefined)	?	-6%	?	10µM*
COc1ccccc1OCC(=O)NNC(=O)CCCC(=O)NNC(=O)COc1ccccc1OC	90%	98%	?	12%
O=C(c1ccco1)N1CCN(CCOCCOc2cccc3ccccc23)CC1	12µM*	64%	.	-27%
CC(=O)NC(c1ccc(C(C)C)cc1)c1c(O)ccc2ccccc12 (centres undefined)	.	-15%	.	-29%
COc1ccc(-n2cc(C(=O)O)c(=O)cc2C)cc1	0%	-11%	19%	29%
COc1ccc(CCNC(=O)COc2coc(CN3c4ccccc4CC3C)cc2=O)cc1OC (centres undefined)	?	-19%	9.3µM*	11µM*
Cc1c(C(=O)NCc2cccnc2)oc2ccc(S(=O)(=O)N3CCCCCC3)cc12	7%	-1%	9.3µM*	11µM*!
SMILES	Pf growth 96h	AMA1-RON2 inh	Pf growth 48h	HCV inhibitor
CCCC1=Nc2cc(C(=O)N3CCN(c4ccccn4)CC3)ccc2Sc2ccc(C)cc21	?	-29%	9.3µM*	11µM*
CCn1c(COc2cccc(C)c2)nnc1SCC(=O)CC(=O)Nc1ccccc1OC	18%	79%	?	-19%
COc1ccccc1Nc1nnc(SCC(=O)c2cc(C)n(CC3CCCO3)c2C)s1 (centres undefined)	4.7µM*	-3%	10µM*	?
COc1cccc(C(=O)Nc2cccnc2)c1	.	12%	87%	-1%
Cc1ccc(C(=O)N2CC(C)OC(C)C2)c(Cl)c1 (centres undefined)	3.7µM*	3%	.	14%
CCOc1ccc(-n2c([S-])c(C(=O)Nc3ccc(S(=O)(=O)N4CCOCC4)cc3)[n+]3cc(C(N)=O)ccc23)cc1	?	6%	12µM*	9%

Source: PubChem (National Center for Advancing Translational Sciences (NCATS))
